Bioassay records: PubChem BioAssay, Sanford-Burnham Center for Chemical Genomics
Shown are actives, neighbours in structure and some others; about 31% of the full set was active somewhere.
CYP2C19 inh: human CYP2C19 inhibition. P33261. CYP2C19 Supersomes, luciferin-H EGE luminescence, 30 min. inhibition, % at 5 µM. hit rate 21% among 96,000. AID 778;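 active = CYP2C19 inhibition above a set limit at 5 µM in the primary screen, cut at about 50% in these data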
CYP2C9 inh: human CYP2C9 inhibition; CYP2C9 Supersomes, luciferin-H conversion, luminescence; inhibition, % at 5 µM; hit rate 20% among 96,000; AID 777;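 active = blocking of liver enzyme CYP2C9 beyond about 50% at 5 µM, limit read from the data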
CYP2C19 activ: cytochrome P450 2C19 (human) activation | P33261 | recombinant CYP2C19, luciferin-H EGE luminescence; stronger effect = higher value; 0 = fully inhibited enzyme, 1 = untreated enzyme | activation factor at 5 µM | 96,000 tested, under 10 active | AID 1025;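 active = activation factor of at least 2 at 5 µM in the primary screen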
PLAP act: human PLAP activation. purified PLAP enzyme, luminescent substrate read-out; stronger effect = higher value. activation fold at 20 µM. hit rate 1.2% among 96,000; in the data active = activation fold above about 2
Target sequence (P05187 whole entry, looked up): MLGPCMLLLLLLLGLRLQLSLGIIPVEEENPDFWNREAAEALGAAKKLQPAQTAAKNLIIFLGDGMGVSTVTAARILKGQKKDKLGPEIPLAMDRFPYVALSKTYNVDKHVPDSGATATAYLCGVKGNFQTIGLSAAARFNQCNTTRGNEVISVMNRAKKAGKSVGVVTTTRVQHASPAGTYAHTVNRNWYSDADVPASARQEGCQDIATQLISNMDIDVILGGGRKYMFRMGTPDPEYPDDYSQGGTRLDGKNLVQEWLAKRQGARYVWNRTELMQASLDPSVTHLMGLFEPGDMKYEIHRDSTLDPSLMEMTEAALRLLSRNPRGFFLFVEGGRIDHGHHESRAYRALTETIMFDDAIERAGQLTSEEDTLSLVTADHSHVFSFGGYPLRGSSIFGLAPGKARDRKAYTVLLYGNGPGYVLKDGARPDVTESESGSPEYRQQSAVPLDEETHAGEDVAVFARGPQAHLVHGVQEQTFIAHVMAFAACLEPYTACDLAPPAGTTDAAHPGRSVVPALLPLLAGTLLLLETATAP
CYP2C9 act: CYP2C9 (human) activation | activation factor at 5 µM | AID 1024 | P11712 | hit rate 1.4% among 96,000 | recombinant CYP2C9, luciferin-H conversion, luminescence; stronger effect = higher value; factor 1 = untreated enzyme, 0 = blocked;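 active = activation factor of 2 or more for CYP2C9 at a 5 µM dose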
Large screens that a line does not name were inactive.

c1ccc(OCCCn2nnc(-c3cccnc3)n2)cc1	CYP2C19 inh 51.1
CC1(C)Cc2c(C#N)c(N3CCN(C(=O)c4ccccc4)CC3)nc(Cc3ccccc3)c2CO1	CYP2C9 inh 98
CCCCOC(=O)CSC1=C(C#N)C(c2ccccc2OCC)C(C#N)C(=O)N1 (stereo unspecified)	CYP2C9 inh 78.8
CCc1nc(SCC(=O)c2ccc(Cl)s2)c2oc3ccccc3c2n1	CYP2C9 inh 75.0
COc1cccc(C2=NOC(C(=O)Nc3cc(OC)c(OC)c(OC)c3)C2)c1 (stereo unspecified)	none
Cc1ccc(S(=O)(=O)N2CCN(S(=O)(=O)c3ccccc3)C2)cc1	CYP2C19 inh 56, CYP2C9 inh 57
N/C(COc1ccc(F)cc1)=N\NC(=O)c1cccnc1Oc1ccccc1	PLAP act 2
Cc1cc(C(=O)CSc2nnc(-c3cccs3)n2Cc2ccccc2)c(C)n1C	none
O=C(Nc1nnc(C23CC4CC(CC(C4)C2)C3)s1)c1ccco1	none
COc1ccc(C2CC3CC(c4ccccc4)N2O3)cc1 (stereo unspecified)	CYP2C19 inh 90.6
CS(=O)(=O)N(CC(=O)NC1CCCC1)c1cccc(F)c1	none
COc1ccc(OC)c(C(=O)CSc2nccc(-c3ccc(Br)cc3)n2)c1	CYP2C9 inh 79.4
Cc1ccc(/C(N)=N/OC(=O)c2cc(-c3ccccc3)nc3ccccc23)cc1	CYP2C9 inh 54
O=C1C(=O)c2c(C(=O)c3ccccc3)coc2-c2ccccc21	CYP2C19 inh 82.5, CYP2C9 inh 94.7
CNS(=O)(=O)c1cccc(C(=O)Nc2cccc(Cl)c2)c1	CYP2C19 inh 70, CYP2C9 inh 62
O=c1c2ccccc2nnn1CSc1ccc2c(c1)OCCO2	CYP2C19 inh 94.4, CYP2C9 inh 54.7
CCC(=O)Nc1nnc(-c2ccc(OC)cc2)o1	none
CCCOc1ccc(/C(O)=C2/C(=O)C(=O)N(c3cc(C)on3)C2c2ccc(C(=O)OC)cc2)cc1 (stereo unspecified)	none
CCOC(=O)c1c(NS(=O)(=O)Cc2ccccc2)sc2c1CCCC2	CYP2C19 inh 99, CYP2C9 inh 95
COCCCNC(=O)CN1CCN(Cc2ccc(Cl)cc2)C1=O	none
O=C1CCC(C(=O)O)(c2ccccc2)C1 (stereo unspecified)	none
c1csc(-c2nn[nH]n2)c1	CYP2C19 inh 95
Cc1cccc(Cn2c(SCC(=O)Nc3ccccc3)nc3c2c(=O)[nH]c(=O)n3C)c1	CYP2C19 inh 70
CCN(CC)c1ncc(C)c(=O)[nH]1	none
CCSc1ccc2nnc(-c3ccc(F)cc3)n2n1	none
CCCS(=O)(=O)c1c(S(=O)(=O)CCC)c2cc(CC)ccn2c1C(=O)OC	none
CCN1CCc2c(C#N)c(N3CCOCC3)nc(N3CCOCC3)c2C1	none
COc1ccc(-n2nnnc2SCC(=O)Nc2nnc(C)s2)cc1OC	none
Cc1ccc(/C=C(\C#N)c2nc3ccccc3[nH]2)s1	none
COc1ccc(NS(=O)(=O)c2cc(C)ccc2C)cc1	CYP2C19 inh 82.4, CYP2C9 inh 72.2
COCCCn1[nH]c2c3c(ccc2c1=O)C(=O)c1ccccc1C3=O	CYP2C9 inh 63.6
c1ccc(-c2nn3c(Cn4nnc5ccccc54)nnc3s2)cc1	none
O=C(CCN1C(=O)c2ccccc2S1(=O)=O)Nc1ccc2c(c1)OCCO2	CYP2C9 inh 59
Cc1nn(-c2ccccc2)c2c1C(c1ccco1)C(C#N)=C(N)O2 (stereo unspecified)	CYP2C9 inh 78.6
CN1C(=O)c2oc3ccccc3c(=O)c2C1c1ccncc1 (stereo unspecified)	none
CCOC(=O)c1cc(CC)sc1NC(=O)c1ccc2c(c1)OCCO2	none
CC1=C(C(=O)N2CCCCC2)C(c2cccs2)C2=C(CCCC2=O)N1 (stereo unspecified)	none
Cc1ccc(C(=O)COC(=O)CCC(=O)Nc2cccc(Cl)c2)cc1[N+](=O)[O-]	none
O=C(Nc1ccc(Oc2ccccc2)cc1)C1CCCN(c2ncccn2)C1 (stereo unspecified)	none
COc1ccc(CC(=O)Nc2cc(Cl)ccc2O)cc1	CYP2C19 inh 92, CYP2C9 inh 59
COc1cccc(NC(=O)CSc2nc3n[nH]c(C)c3c(=N)n2-c2cccc(OC)c2)c1	CYP2C19 inh 88, CYP2C9 inh 80
O=C(Nc1ccc(Cn2cccn2)cc1)c1ccc(COc2cccc(Br)c2)cc1	CYP2C19 inh 57, CYP2C9 inh 83
CCOc1cc(NC(=S)NCC2CCCO2)c(OCC)cc1NC(=O)c1ccccc1 (stereo unspecified)	none
COc1ccccc1N(CC(=O)NCC1CCCO1)C(=O)CNS(=O)(=O)c1ccc(C)cc1 (stereo unspecified)	none
COc1ccc(C(=O)c2ccc(OC)c(OC)c2)cc1OC	none
O=C1c2ccccc2C(Nc2ccc3c(c2)OCCO3)N1Cc1ccccc1 (stereo unspecified)	CYP2C19 inh 99, CYP2C9 inh 98
Cc1ccc(NC(=O)CSc2nnc(-c3cnccn3)n2-c2ccccc2)cc1	none
O=C1CSC(c2cn(-c3ccccc3)nc2-c2cccs2)N1CC1CCCO1 (stereo unspecified)	CYP2C19 inh 73, CYP2C9 inh 80
CN(C)c1nc2n(c(=S)n1)CCS2	none
O=C1C2C3C=CC([C@@H]2C(=O)N1Cc1cccnc1)C31CC1 (stereo partly specified)	CYP2C19 inh 72
Cc1ccc(-c2nc(-c3ccccc3)no2)cc1	CYP2C19 inh 66.4
CC1(C)C(=O)Nc2ccccc2N1C(=O)COc1ccc(S(=O)(=O)N2CCOCC2)cc1Cl	CYP2C9 inh 66.2
Cn1c(-c2ccc(N)cc2)nc2ccccc21	none
Cc1ccc(C(=O)N(CC(=O)NC2CCCCC2)c2ccccc2C)s1	CYP2C9 inh 62
O=C(Nc1cccc(-c2cn3cccnc3n2)c1)c1ccc2c(c1)OCO2	CYP2C9 inh 59.6
Cc1ccccc1N(CC(=O)NC1CCCC1)C(=O)CS(=O)CC(=O)Nc1ccc2c(c1)OCO2 (stereo unspecified)	CYP2C9 inh 90
Cn1ncc(C#N)c1NC(=O)C1CC(c2c(F)cccc2Cl)=NO1 (stereo unspecified)	CYP2C19 inh 77, CYP2C9 inh 72
Cc1nn(-c2ccccc2)c(Cl)c1/C=N/Nc1ccc(S(=O)(=O)Nc2ccccc2C(=O)O)cc1[N+](=O)[O-]	CYP2C9 inh 69
N#Cc1c2c(c(N3CCN(c4ccccn4)CC3)n3c1nc1ccccc13)CCC2	CYP2C19 inh 58.8, CYP2C9 inh 54.0
COCC(=O)NCc1ccc2c(c1)OCO2	none
O=C(CSc1ncnc2nc[nH]c12)N1CCN(c2ccccc2)CC1	none
O=C(NCCc1ccccc1)C1CCCN(S(=O)(=O)c2cccnc2)C1 (stereo unspecified)	none
